Several values for one entry are separate records, joined by “and”; a condition that tells them apart may be missing. Equal entries are not always repeated. Screen size: about 5,500 compounds; about 2,000 (36%) were called active. About 18% were inconclusive and are not listed. Cut-off read from the data, not from the text of the source: active = normalized growth mostly below about 0.91 (no sharp cut-off); inconclusive = no clear call, values can overlap the other calls; inactive = mostly above about 0.92. The list shows a part of the results.
Experiment: chemical genetic growth profiling, strain panel (AID 1159580);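 note: tested at 20 µM; growth read once vehicle control cultures reached saturation at 30 °C; 1 = growth at the plate median or of vehicle wells; lower values mean less growth of the strain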
Conditions: S. cerevisiae deletion strains, growth OD
[1] = locus YAL013W, strain DEP1, stronger effect = lower value
[2] = locus YBR229C, strain ROT2, stronger effect = lower value
[3] = locus YCL061C, strain MRC1, stronger effect = lower value
[4] = locus YDL101C, strain DUN1, stronger effect = lower value
[5] = locus YEL061C, strain CIN8, stronger effect = lower value
[6] = locus YGR078C, strain PAC10, stronger effect = lower value
[7] = locus YHR030C, strain SLT2, stronger effect = lower value
[8] = locus YJR043C, strain POL32, stronger effect = lower value
[9] = locus YJR075W, strain HOC1, stronger effect = lower value
[10] = locus YLR039C, strain RIC1, stronger effect = lower value
[11] = locus YLR262C, strain YPT6, stronger effect = lower value
[12] = locus YMR263W, strain SAP30, stronger effect = lower value
[13] = locus YNL153C, strain GIM3, stronger effect = lower value
[14] = locus YNL322C, strain KRE1, stronger effect = lower value

Measured: normalized growth

Cc1ccc(OCc2nnc(SCC(=O)Nc3cccc4c3OCO4)n2-c2ccccc2)c2c1CCC2
inactive: [1] 1.01 | [2] 1.01 | [3] 1 | [4] 0.992 | locus YDR150W, strain NUM1, stronger effect = lower value 0.982 | [5] 0.99 | [6] 1 | locus YGR229C, strain SMI1, stronger effect = lower value 0.993 | [7] 1 | locus YHR087W, strain rtc3, stronger effect = lower value 0.992 | [8] 1 | [9] 1.01 | locus YKL190W, strain CNB1, stronger effect = lower value 0.973 | [10] 0.991 | locus YLR058C, strain SHM2 (second series), stronger effect = lower value 1.01 | locus YLR085C, strain ARP6, stronger effect = lower value 0.995 | [11] 0.985 | locus YML094W, strain GIM5, stronger effect = lower value 0.98 | locus YMR219W, strain ESC1, stronger effect = lower value 0.999 | [12] 1.01 | locus YNL128W, strain TEP1, stronger effect = lower value 0.984 | [13] 1 | locus YNL298W, strain CLA4 (second series), stronger effect = lower value 0.988 | [14] 0.992 | locus YNR030W, strain Alg12, stronger effect = lower value 0.995 | locus YPL055C, strain LGE1, stronger effect = lower value 0.991 | locus YPL241C, strain CIN2, stronger effect = lower value 0.999 | locus YPR135W, strain CTF4, stronger effect = lower value 1.02

C[C@H](CCC(=O)O)[C@H]1CCC2C3C(CC[C@@]21C)[C@@]1(C)CC[C@@H](O)C[C@H]1C[C@H]3O (some centres undefined)
active: locus YDR137W, strain rgp1, stronger effect = lower value 0.786 | locus YLR262C, strain YPT6 (second series), stronger effect = lower value 0.799 | locus YOL147C, strain pex11, stronger effect = lower value 1.07 [resistant] | locus YOR231W, strain MKK1, stronger effect = lower value 0.849
inactive: [1] 1.02 | locus YAL021C, strain ccr4, stronger effect = lower value 1.01 | locus YAL026C, strain drs2, stronger effect = lower value 0.987 | locus YAL030W, strain snc1, stronger effect = lower value 1.02 | locus YBL061C, strain skt5, stronger effect = lower value 1.02 | locus YBR009C, strain hhf1, stronger effect = lower value 0.973 | locus YBR021W, strain FUR4, stronger effect = lower value 1.02 | locus YBR023C, strain chs3, stronger effect = lower value 1.01 | locus YBR171W, strain sec66, stronger effect = lower value 1 | [2] 1.02 | locus YBR231C, strain swc5, stronger effect = lower value 1.03 | locus YBR279W, strain paf1, stronger effect = lower value 1.01 | locus YCL011C, strain gbp2, stronger effect = lower value 1 | locus YCL016C, strain dcc1, stronger effect = lower value 0.982 | locus YCL029C, strain bik1, stronger effect = lower value 1.05 | [3] 0.998 | locus YCL069W, strain vba3, stronger effect = lower value 1.02 | locus YCR088W, strain abp1, stronger effect = lower value 1.02 | locus YDL005C, strain med2, stronger effect = lower value 1.01 | locus YDL035C, strain GPR1, stronger effect = lower value 0.985 | locus YDL040C, strain nat1, stronger effect = lower value 1.01 | locus YDL074C, strain BRE1, stronger effect = lower value 1.09 | [4] 1.02 | locus YDL134C, strain PPH21, stronger effect = lower value 1 | locus YDL185W, strain tfp1, stronger effect = lower value 1.07 | locus YDL192W, strain arf1, stronger effect = lower value 1.05 | locus YDR001C, strain nth1, stronger effect = lower value 1.02 | locus YDR069C, strain doa4, stronger effect = lower value 1.01 | locus YDR101C, strain arx1, stronger effect = lower value 1.04 | locus YDR159W, strain sac3, stronger effect = lower value 1.02 | locus YDR162C, strain NBP2, stronger effect = lower value 1.02 | locus YDR195W, strain ref2 1.13 | locus YDR297W, strain sur2, stronger effect = lower value 1.02 | locus YDR318W, strain mcm21, stronger effect = lower value 1.03 | locus YDR334W, strain swr1, stronger effect = lower value 1.04 | locus YDR335W, strain msn5, stronger effect = lower value 1.02 | locus YDR388W, stronger effect = lower value 1.04 | locus YDR392W, strain spt3, stronger effect = lower value 0.923 | locus YDR502C, strain sam2, stronger effect = lower value 1.04 | locus YEL003W, strain gim4, stronger effect = lower value 0.998 | locus YEL037C, strain rad23, stronger effect = lower value 1.02 | locus YEL061C, strain CIN8 (second series), stronger effect = lower value 1.02 | [5] 1.02 | locus YER015W, strain faa2, stronger effect = lower value 1.05 | locus YER016W, strain bim1, stronger effect = lower value 1.01 | locus YER110C, stronger effect = lower value 1.05 | locus YER111C, strain swi4, stronger effect = lower value 1.02 | locus YER155C, strain BEM2 (second series), stronger effect = lower value 1.05 | locus YER155C, strain BEM2, stronger effect = lower value 1.04 | locus YER167W, strain BCK2, stronger effect = lower value 1.03 | locus YFR010W, strain ubp6, stronger effect = lower value 1.03 | locus YGL078C, strain dbp3, stronger effect = lower value 0.953 | locus YGL086W, strain mad1, stronger effect = lower value 1.03 | locus YGL167C, strain pmr1, stronger effect = lower value 1.02 | locus YGL173C, strain kem1, stronger effect = lower value 0.969 | locus YGL227W, strain vid30, stronger effect = lower value 1.02 | locus YGL240W, strain doc1, stronger effect = lower value 1.02 | locus YGL248W, strain PDE1, stronger effect = lower value 1.01 | locus YGL253W, strain hxk2, stronger effect = lower value 1.01 | [6] 1.03 | locus YGR135W, strain pre9, stronger effect = lower value 1.02 | locus YGR252W, strain gcn5, stronger effect = lower value 0.929 | locus YHR013C, strain ard1, stronger effect = lower value 1.06 | locus YHR027C, strain rpn1, stronger effect = lower value 1.01 | [7] 1.05 and 0.889 | locus YHR079C, strain IRE1 (second series), stronger effect = lower value 1.05 | locus YHR079C, strain IRE1, stronger effect = lower value 0.87 | locus YHR094C, strain hxt1, stronger effect = lower value 1.05 | locus YHR129C, strain ARP1, stronger effect = lower value 1.03 | locus YHR142W, strain chs7, stronger effect = lower value 0.993 | locus YHR200W, strain rpn10, stronger effect = lower value 1.06 | locus YIL066C, strain RNR3, stronger effect = lower value 1.03 | locus YIL073C, strain SPO22, stronger effect = lower value 1.12 | locus YIL125W, strain kgd1, stronger effect = lower value 1.05 | locus YIR030C, strain dcg1, stronger effect = lower value 1.05 | locus YJL092W, strain hpr5, stronger effect = lower value 1.03 | locus YJL095W, strain BCK1 (second series), stronger effect = lower value 1.02 | locus YJL095W, strain BCK1, stronger effect = lower value 1.04 and 0.89 | locus YJL115W, strain asf1, stronger effect = lower value 1.03 | locus YJL129C, strain trk1, stronger effect = lower value 1.03 | locus YJL134W, strain LCB3, stronger effect = lower value 1.03 | locus YJL154C, strain vps35, stronger effect = lower value 1.03 | locus YJL164C, strain tpk1, stronger effect = lower value 0.992 | locus YJL166W, strain qcr8, stronger effect = lower value 0.979 | locus YJL168C, strain set2, stronger effect = lower value 1.05 | locus YJL187C, strain SWE1 (second series), stronger effect = lower value 1 | locus YJL187C, strain SWE1, stronger effect = lower value 1.02 | [8] 0.999 | locus YJR066W, strain TOR1, stronger effect = lower value 0.862 | [9] 1.04 | locus YKL009W, strain mrt4, stronger effect = lower value 0.9 | locus YKL068W, stronger effect = lower value 1.03 | locus YKL085W, strain MDH1 (second series), stronger effect = lower value 1.03 | locus YKL085W, strain MDH1, stronger effect = lower value 1.03 | locus YKL160W, strain elf1, stronger effect = lower value 0.974 | locus YKR001C, strain vps1, stronger effect = lower value 1.09 | locus YKR026C, strain gcn3, stronger effect = lower value 1.03 | locus YKR091W, strain srl3, stronger effect = lower value 1.01 | locus YLL001W, strain dnm1, stronger effect = lower value 0.991 | locus YLL026W, stronger effect = lower value 1.02 | locus YLL041C, strain sdh2, stronger effect = lower value 1.03 | locus YLR027C, strain aat2, stronger effect = lower value 1.01 | [10] 1.02 | locus YLR058C, strain SHM2, stronger effect = lower value 1.01 | locus YLR102C, strain apc9, stronger effect = lower value 1.05 | locus YLR113W, strain HOG1, stronger effect = lower value 0.923 | locus YLR221C, strain rsa3, stronger effect = lower value 0.954 | locus YLR258W, strain gsy2, stronger effect = lower value 0.996 | [11] 0.99 | locus YLR268W, strain sec22, stronger effect = lower value 1.03 | locus YLR320W, strain mms22, stronger effect = lower value 0.955 | locus YLR330W, strain CHS5, stronger effect = lower value 1.04 | locus YLR342W, strain FKS1 (second series), stronger effect = lower value 1.04 | locus YLR342W, strain FKS1, stronger effect = lower value 1 | locus YLR357W, strain rsc2, stronger effect = lower value 1.09 | locus YLR370C, strain arc18, stronger effect = lower value 0.993 | locus YLR371W, strain rom2, stronger effect = lower value 1.07 | locus YLR384C, strain iki3, stronger effect = lower value 1.01 | locus YLR418C, strain cdc73, stronger effect = lower value 1.03 | locus YML016C, strain PPZ1, stronger effect = lower value 1.02 | locus YML032C, strain rad52, stronger effect = lower value 1.02 | locus YML120C, strain ndi1, stronger effect = lower value 0.962 | locus YML124C, strain tub3, stronger effect = lower value 1.05 | locus YMR058W, strain fet3, stronger effect = lower value 1.01 | locus YMR078C, strain ctf18, stronger effect = lower value 1.08 | locus YMR125W, strain sto1, stronger effect = lower value 1.04 | locus YMR129W, stronger effect = lower value 1.01 | locus YMR205C, strain PFK2, stronger effect = lower value 0.989 | locus YMR223W, strain ubp8, stronger effect = lower value 1.01 | locus YMR231W, strain pep5, stronger effect = lower value 0.993 | [12] 1.02 | locus YMR307W, strain GAS1, stronger effect = lower value 1.1 | locus YNL067W, strain RPL9B, stronger effect = lower value 0.999 | locus YNL071W, strain lat1, stronger effect = lower value 1.01 | [13] 1 | locus YNL183C, strain NPR1, stronger effect = lower value 0.854 | locus YNL209W, strain ssb2, stronger effect = lower value 1.02 | locus YNL233W, strain BNI4, stronger effect = lower value 1.05 | locus YNL248C, strain rpa49, stronger effect = lower value 1.01 | locus YNL250W, strain rad50, stronger effect = lower value 1.03 | locus YNL271C, strain bni1, stronger effect = lower value 1.01 | locus YNL298W, strain CLA4, stronger effect = lower value 0.977 | locus YNL307C, strain MCK1, stronger effect = lower value 1.04 | locus YNL322C, strain KRE1 (second series), stronger effect = lower value 1.02 | [14] 1.03 | locus YNR049C, strain mso1, stronger effect = lower value 1.01 | locus YNR052C, strain pop2, stronger effect = lower value 0.994 | locus YOL012C, strain htz1 1.83 | locus YOR001W, strain rrp6, stronger effect = lower value 0.979 | locus YOR061W, strain CKA2, stronger effect = lower value 1.06 | locus YOR069W, strain VPS5, stronger effect = lower value 1.03 | locus YOR070C, strain gyp1, stronger effect = lower value 1.01 | locus YOR080W, strain dia2, stronger effect = lower value 1.02 | locus YOR083W, strain WHI5, stronger effect = lower value 0.971 | locus YOR106W, strain vam3, stronger effect = lower value 0.928 | locus YOR136W, strain idh2, stronger effect = lower value 1.06 | locus YOR144C, strain elg1, stronger effect = lower value 1.04 | locus YOR184W, strain ser1, stronger effect = lower value 1.01 | locus YOR265W, strain rbl2, stronger effect = lower value 1.01 | locus YOR270C, strain vph1, stronger effect = lower value 0.964 | locus YOR290C, strain snf2, stronger effect = lower value 0.979 | locus YOR316C, strain cot1, stronger effect = lower value 1.05 | locus YPL051W, strain arl3, stronger effect = lower value 0.978 | locus YPL078C, strain atp4, stronger effect = lower value 0.982 | locus YPL106C, strain sse1, stronger effect = lower value 1.08 | locus YPL240C, strain hsp82, stronger effect = lower value 1.01 | locus YPL256C, strain CLN2, stronger effect = lower value 0.952 | locus YPR119W, strain clb2, stronger effect = lower value 1.03 | locus YPR141C, strain kar3, stronger effect = lower value 1.06 | locus YPR163C, strain tif3, stronger effect = lower value 1.06 | locus YPR167C, strain met16, stronger effect = lower value 1.05 | strain wtn01, stronger effect = lower value 1.06

— PubChem BioAssay AID1159580 (chemical genetic matrix, 2015)
